In all, about 65,000 compounds went through this assay and about 2,100 (3.2%) showed an effect of 50% or more. The median lay at about -52%. The entries come from a sample that favours strong results as a whole.
These compounds were tested on Plasmodium falciparum (assay: Screen against P. falciparum Asexual Blood Stage (ABS), at 5uM). Conditions: tested at 5 uM.
Assay type: functional, Dd2
`c1coc(-c2nc(CN3CCCC(Cn4cncn4)C3)cs2)c1` (configuration not stated) was tested, and the INHIBITION was -19.5%.
`COc1cc(CNC2CCN(c3ccccc3)C2)cc(OC)c1OC` (configuration not stated) showed an INHIBITION of 64.6%.
`CC(OCC1CC1)C(=O)Nc1ncccc1I` (configuration not stated) gave an INHIBITION of -86.5%.
`Cc1ccc2c(c1)CN(C(=O)c1cccnc1)C(CN(C)C)CO2` (configuration not stated) was tested, and the INHIBITION was 29.2%.
`CCc1nc(CC(=O)N2CCn3c(C)nnc3C2)cs1` was tested, and the INHIBITION was -18.3%.
Compound `Cc1nc(CNC(=O)Nc2ccc(N(C)C)nc2)sc1C` has an INHIBITION of -121%.
For `CCc1ccc(CN2CCC(CNS(=O)(=O)C3CC3)C2)nc1` (configuration not stated), the INHIBITION was 19.1%.
In the case of `CCc1ccc(CN2CCc3c(nnn3C)C2COC)cc1` (configuration not stated), the INHIBITION is reported as -44.1%.
`CCCS(=O)(=O)CCSc1cccc(C#N)c1` was tested, and the INHIBITION was -113%.
With `Cc1cc(C(=O)NCCc2nc3c(s2)CCCC3)n(C)n1` the INHIBITION was -90%.
For `CCOc1ccc(N(C)Cc2nnc(C)o2)cc1`, the INHIBITION was 27.1%.
In the case of `CN1CCN(c2nccc(-c3cncnc3C3CCCCC3)n2)CC1`, the INHIBITION is reported as 62.3%.
`CCN(Cc1ccccn1)Cc1cc(Cl)ccc1OC` showed an INHIBITION of -28.3%.
`Fc1cccc(-n2ccc(CN3CCCCC3Cn3cncn3)n2)c1` (configuration not stated) showed an INHIBITION of -44.8%.
`COc1cc(F)ccc1-c1cc(N)ccn1` gave an INHIBITION of 52.7%.
With `CC(=O)N(Cc1ncc(C(C)C)o1)C1CCN(Cc2cc(C)no2)C1` (configuration not stated) the INHIBITION was 59%.
In the case of `COc1cc(N2C[C@@H]3COC[C@]3(COCc3ccncc3)C2)ncn1`, the INHIBITION is reported as -1.95%.
In the case of `CC1(C)CC(N(Cc2ccccc2)Cc2c[nH]cn2)CC(C)(C)N1`, the INHIBITION is reported as 20.7%.
Compound `Cc1ncsc1CN1C[C@H](C(=O)NC2CCCC2)[C@@H]2CCO[C@@H]2C1` has an INHIBITION of 1.73%.
Compound `Cc1ncc(CN2CCCC2)c2cc(C(=O)c3ccc(Br)cc3)oc12` has an INHIBITION of 67.5%.
In the case of `CC(=O)c1cccc(NCC(=O)NC(N)=O)c1`, the INHIBITION is reported as -105%.
With `Cc1ccc(CC(=O)N2CCOCC2c2c(C)n[nH]c2C)cc1` (configuration not stated) the INHIBITION was -37.5%.
In the case of `O=C(CN1C=Nc2ccccc2S1(=O)=O)NCCCc1ccccc1`, the INHIBITION is reported as -115%.
In the case of `CC(C)[C@@H]1CN(CCOc2ccccc2)C[C@H]1NS(=O)(=O)N(C)C`, the INHIBITION is reported as 40.3%.
`CCCNCc1cn(Cc2ccccc2)nc1-c1cccnc1` was tested, and the INHIBITION was 60%.
`CN1CCC(c2cncc(-c3cccc(Cl)c3)n2)CC1` showed an INHIBITION of 54.5%.
`CCNC(=O)[C@@H]1C[C@@H](N)CN1Cc1ccc(-c2ccccc2C#N)o1` gave an INHIBITION of -71.4%.
For `COc1c(CNC2CCCc3ccccc32)c(C(C)C)nn1C` (configuration not stated), the INHIBITION was 64.8%.
`Cc1ccc(OCC(=O)Nc2ccc(S(C)(=O)=O)cc2)cc1C` showed an INHIBITION of -89.1%.
`CC(C)N1CCC(C(=O)N2CCCN(c3ccccc3)CC2)CC1` was tested, and the INHIBITION was -38.1%.
For `COc1c(CNC2CCc3cc(Cl)ccc32)c(C)nn1C` (configuration not stated), the INHIBITION was 21.4%.
For `CN(C)[C@@H]1CCN(S(=O)(=O)C2CC2)[C@H]1Cc1ccccc1`, the INHIBITION was 64.9%.
`CNC(=O)[C@H]1CO[C@H]2CCN(Cc3ccc4ccccc4n3)C[C@H]2C1` showed an INHIBITION of -51.5%.
`CC(C)CO[C@H]1CN(S(=O)(=O)c2cn(C)cn2)[C@@H]2CCCO[C@H]12` showed an INHIBITION of -26.7%.
Compound `CC(C)Nc1ncc(-c2csc(NC(=O)C[C@H]3COCCN3)n2)cn1` has an INHIBITION of -130%.
In the case of `Cc1nc(CN2CCCC(NCCOc3ccccc3)C2)no1` (configuration not stated), the INHIBITION is reported as -55.9%.
`Cc1noc(C)c1CN1CC[C@H]2OCC[C@@H](C(=O)NCC3CC3)[C@H]2C1` gave an INHIBITION of -48.5%.
Compound `Clc1cccc(-n2cnnn2)c1N1CCCCC1` has an INHIBITION of -48.1%.
`COCCOc1ccc(C(=O)N[C@@H]2CNCCC[C@H]2O)cc1` showed an INHIBITION of -9.34%.
In the case of `CC(CCc1ccc(F)c(F)c1)NS(=O)(=O)Cc1ccon1` (configuration not stated), the INHIBITION is reported as -44.6%.
Compound `Clc1cc(CN2CCCC(Cn3cncn3)C2)c2ncccc2c1` (configuration not stated) has an INHIBITION of 39.2%.
For `CN(Cc1ccccc1)CC(O)Cn1cnc2sccc2c1=O` (configuration not stated), the INHIBITION was 62.1%.
`CNS(=O)(=O)c1cccc(C(C)NCc2ccc(F)cc2F)c1` (configuration not stated) showed an INHIBITION of -3.64%.
With `O=C1N[C@@H]2CCN(C(=O)C3CCC3)[C@@H]2C(=O)N1c1ccc(F)cc1` the INHIBITION was 32%.
`Cc1cnn(C2CCCN(C(=O)c3cn(-c4ccccc4)nn3)C2)c1` (configuration not stated) gave an INHIBITION of -119%.
Compound `Cn1nc(C2CCCN(Cc3ccc(F)c(F)c3)C2)c2nccnc21` (configuration not stated) has an INHIBITION of 23.4%.
Compound `CCn1c(CN2CCN(CC(N)=O)CC2)nc2c(F)cccc21` has an INHIBITION of -147%.
For `Cc1noc(NC(=O)c2cccc(Br)c2)n1`, the INHIBITION was -81.9%.
`Cc1ccnn1CCC(=O)N1C[C@@H]2CC[C@H]1CN(CC(=O)N(C)C)C2` showed an INHIBITION of -46.9%.
`CN(C)CC(=O)N1CCC2(CC(=O)N(c3cccc(C#N)c3)C2)C1` (configuration not stated) showed an INHIBITION of -30%.
With `NCc1ccc(OC(F)F)cc1OC(F)F` the INHIBITION was -38.5%.
For `Cc1nc(C2CCCN2CC(=O)NCCOc2ccccc2)no1` (configuration not stated), the INHIBITION was -62.7%.

— ChEMBL document CHEMBL4513216, “Probing the Open Global Health Chemical Diversity Library for Multistage-Active Starting Points for Next-Generation Antimalarials” (ACS Infect Dis, 2020)
